# In PubChem BioAssay (Tox21):
# Where “and” joins values, the source holds several entries; their conditions need not be identical. Equal entries are not always repeated. Records with an inconclusive call do not appear. Where a call stands in place of a potency, no number is given. Values without a mark were called inactive. Calls of active or inactive are those of the source. Calls come from the whole dose curve.
# Test: qHTS assay for small molecules that induce genotoxicity in human embryonic kidney cells expressing luciferase-tagged ATAD5 - cell viability (AID 651634); note: nearly all actives have a fitted effect of over 25% in size
# Conditions: HEK293T ATAD5-luc cells viability, CellTiter-Fluor, 15.5 h; series mostly up to 83.3 µM; activity, negative = cytotoxicity: at the top concentration
# Text: National Center for Advancing Translational Sciences [NCATS]
# NIH Chemical Genomics Center [NCGC]
# U.S. Environmental Protection Agency [EPA]
# National Institutes of Environmental Health Sciences [NIEHS]
# National Toxicology Program [NTP]
# U.S. Food and Drug Administration [FDA]
# Enhanced Level of Genome Instability Gene 1 (ELG1; human ATAD5) protein levels increase in response to various types of DNA damage. Using a luciferase reporter-gene tagged with ElG1, a cell-based assay [developed by Kyungjae Myung, NHGRI, NIH] was used to measure the induction of ATAD5 in human embryonic kidney cells (HEK293T). So, increase in luciferase activity can be used to identify the compounds that cause genetic stress. In addition to genotoxicity, these cells were also used to test for cytotoxicity by measuring the protease activity within live cells.
# Tox21 Assay Protocol Summary:
# For cytotoxicity screening, 2,000 cells in 5 uL/well were dispensed into white, solid-bottom 1536-well plates using a Multidrop Combi (Thermo Scientific) dispenser. Following transfer of 23 nL compound or DMSO vehicle by a pin tool, the plates were incubated 15.5 hr at 37C and 5% CO2. 1 ul CellTiter-Fluor reagent (Promega, Madison, WI) was then added to each plate and following 30 min incubation at 37C, fluorescence intensity was quantified on a ViewLux CCD-based plate reader.
# Potency is the fitted concentration of half-maximal effect.
SMILES,Potency,"activity, negative = cytotoxicity"
S=C(NC1CCCCC1)NC1CCCCC1,inactive,
Cc1cccc([N+](=O)[O-])c1C,inactive,
Cc1c(C(N)=O)cc([N+](=O)[O-])cc1[N+](=O)[O-],inactive,
O=C1OC2(c3cc(Br)c(O)c(Br)c3Oc3c2cc(Br)c(O)c3Br)c2c(Cl)c(Cl)c(Cl)c(Cl)c21,9.7 µM (active) and 37.1 µM (active),
O=Cc1ccccc1O,inactive,
C=C(C)C(=O)OCCOC(=O)C(=C)C,inactive,
CCCc1c(OCCCCc2nn[nH]n2)ccc(C(C)=O)c1O,inactive,
CC(=O)C1(C)CC2=C(CCCC2(C)C)CC1C (stereo not given),,-7.16%
CCCCc1oc2ccccc2c1C(=O)c1cc(I)c(OCCN(CC)CC)c(I)c1,inactive,
C=C(C)C1CC=C(C)CC1 (stereo not given),inactive,
OC[C@H]1O[C@@H]2O[C@H]3[C@H](O)[C@@H](O)[C@@H](O[C@H]4[C@H](O)[C@@H](O)[C@@H](O[C@H]5[C@H](O)[C@@H](O)[C@@H](O[C@H]6[C@H](O)[C@@H](O)[C@@H](O[C@H]7[C@H](O)[C@@H](O)[C@@H](O[C@H]8[C@H](O)[C@@H](O)[C@@H](O[C@H]1[C@H](O)[C@H]2O)O[C@@H]8CO)O[C@@H]7CO)O[C@@H]6CO)O[C@@H]5CO)O[C@@H]4CO)O[C@@H]3CO,inactive,
O=C(c1ccccc1)c1ccc(O)cc1O,inactive,
Nc1ccccc1N,inactive,
Nc1ccc(S(=O)(=O)Nc2cnc3ccccc3n2)cc1,inactive,
CC(C)(C)NC(=O)[C@H]1CC[C@H]2[C@@H]3CC[C@H]4NC(=O)C=C[C@]4(C)[C@H]3CC[C@]12C,inactive,
Cc1cccc(N(C)C(=S)Oc2ccc3ccccc3c2)c1,inactive,
Nc1ccc(Nc2ccccc2)cc1,inactive,
OC(CCl)CCl,inactive,
c1ccc2sc(SSN3CCOCC3)nc2c1,,-16.9%
OCCO,inactive,

SMILES,Potency,"activity, negative = cytotoxicity"
CCCCNS(=O)(=O)c1ccccc1,inactive,
O=C(O)c1ccccc1Nc1cccc(C(F)(F)F)c1,inactive,
c1ccncc1,inactive,
COc1ccc(OC)c(C(O)CNC(=O)CN)c1 (stereo not given),inactive,
C#C[C@]1(O)CC[C@H]2[C@@H]3CCc4cc(OC)ccc4[C@H]3CC[C@@]21C,inactive,
O=C(/C=C/c1ccccc1)OCc1ccccc1,inactive,
COC(C)COC(C)COC(C)CO (stereo not given),inactive,
C[C@]12CC[C@H]3[C@@H](CCC4=CC(=O)CC[C@@]43C)[C@@H]1CC[C@@H]2C(=O)CO,inactive,
O=P(O)(O)O,inactive,
COc1c(Cl)c(Cl)c(Cl)c(Cl)c1Cl,inactive,
CC(C)OC(=O)C(C)(C)Oc1ccc(C(=O)c2ccc(Cl)cc2)cc1,inactive,
CNCCCC12CCC(c3ccccc31)c1ccccc12,,19%
c1ccc(Nc2ccccc2)cc1,inactive,
CN1C(C(=O)Nc2ccccn2)=C(O)c2ccccc2S1(=O)=O,inactive,
CCCCCCCCCC(=O)OC,inactive,
c1cc(-c2ccncc2)ccn1,inactive,
COC(=O)CCC(=O)OC,inactive,
Cc1cccc(C(=O)O)c1,inactive,
CC(=O)c1ccccn1,inactive,
CN(C)C(=N)N=C(N)N,inactive,
